{
  "source": "PubChem BioAssay (NCATS)",
  "note": "Inconclusive results are not listed. Active and inactive are the calls of the source. Unless noted, calls come from the whole dose curve; as a rule, active = well fitted inhibition curve with a large enough effect; inconclusive = small, poorly fitted or top-dose-only effect; inactive = no such curve, though single readings can be large or run the other way. Potency is the fitted concentration of half-maximal effect.",
  "data": [
    {"experiment": "S16 Schwann cell PMP22 intronic element firefly luciferase assay (AID 624032); note: nearly all actives have a fitted effect of over 30% in size;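 for activity change, negative = inhibition: plate controls were DMSO for no effect and PTC124 positive control mean for full effect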", "details": "S16 rat Schwann cells, PMP22 element FLuc, 24 h; series mostly up to 57.5 µM; activity change, negative = inhibition: at the top concentration", "summary_of_the_method": "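Luciferase reporter of PMP22 intronic-element expression in stably transfected S16 rat Schwann cells, read by ONE-Glo luminescence after 24 h compound exposure at 37 C. Activity scaled between DMSO (0%) and positive-control PTC124; concentration-effect curves quality-classified.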", "values": [
      {"smiles": "C[C@]12C=CC(=O)C=C1CC[C@@H]1[C@@H]2C(=O)C[C@@]2(C)[C@H]1CC[C@]2(O)C(=O)CO", "activity change, negative = inhibition": "4.08% (inactive)"},
      {"smiles": "CCOc1cc(N)c(Cl)cc1C(=O)NCC1CN(Cc2ccc(F)cc2)CCO1", "note": "(stereo not drawn)", "activity change, negative = inhibition": "-0.33% (inactive)"},
      {"smiles": "CC[C@H](C)C(=O)O[C@H]1C[C@@H](C)C=C2C=C[C@H](C)[C@H](CC[C@@H]3C[C@@H](O)CC(=O)O3)[C@H]21", "activity change, negative = inhibition": "-7.35% (inactive)"},
      {"smiles": "CCC(C)(C)c1ccc(CC(C)CN2C[C@@H](C)O[C@@H](C)C2)cc1", "note": "(stereo partly drawn)", "activity change, negative = inhibition": "-16.4% (inactive)"},
      {"smiles": "O=C(O)c1cccnc1", "activity change, negative = inhibition": "-19.8% (inactive)"},
      {"smiles": "CCn1cc(C(=O)O)c(=O)c2cc(F)c(N3CCN(C)CC3)cc21", "activity change, negative = inhibition": "42.8% (inactive)"},
      {"smiles": "C[C@@H](NCCCc1cccc(C(F)(F)F)c1)c1cccc2ccccc12", "Potency": "14.4 µM (active)"},
      {"smiles": "CN1CCN(c2c(F)cc3c(=O)c(C(=O)O)cn4c3c2OCN4C)CC1", "activity change, negative = inhibition": "12.1% (inactive)"},
      {"smiles": "Cn1nnc2c(C(N)=O)ncn2c1=O", "activity change, negative = inhibition": "17.1% (inactive)"},
      {"smiles": "Cc1ncc([N+](=O)[O-])n1CCO", "activity change, negative = inhibition": "-24.9% (inactive)"},
      {"smiles": "CC(C)(C#N)c1cc(Cn2cncn2)cc(C(C)(C)C#N)c1", "activity change, negative = inhibition": "3.3% (inactive)"},
      {"smiles": "CN(C)c1ccc(C(=C2C=CC(=[N+](C)C)C=C2)c2ccc(N(C)C)cc2)cc1", "Potency": "9.07 µM (active)"},
      {"smiles": "COc1nc(N)nc2c1ncn2[C@@H]1O[C@H](CO)[C@@H](O)[C@@H]1O", "Potency": "2.03 µM (active)"},
      {"smiles": "CNS(=O)(=O)Cc1ccc2[nH]cc(CCN(C)C)c2c1", "activity change, negative = inhibition": "-4.58% (inactive)"},
      {"smiles": "CCOCC(O)COc1ccc(NC(=O)CC[S+](C)C)cc1", "note": "(stereo not drawn)", "activity change, negative = inhibition": "-0.895% (inactive)"},
      {"smiles": "CCn1cc(C(=O)O)c(=O)c2cc(F)c(N3CCNCC3)nc21", "activity change, negative = inhibition": "-11.3% [at 25.7 µM] (inactive)"},
      {"smiles": "Nc1[nH]c(=O)ncc1F", "activity change, negative = inhibition": "1.76% [at 25.7 µM] (inactive)"},
      {"smiles": "Oc1c(Cl)cc(Cl)c2cccnc12", "Potency": "3.61 µM (active)"},
      {"smiles": "Cc1ccnc2c1NC(=O)c1cccnc1N2C1CC1", "activity change, negative = inhibition": "-4.99% (inactive)"},
      {"smiles": "O=P(O)(O)C(O)(Cc1cccnc1)P(=O)(O)O", "activity change, negative = inhibition": "12.7% (inactive)"},
      {"smiles": "CCc1cc(C(N)=S)ccn1", "activity change, negative = inhibition": "-26.7% (inactive)"},
      {"smiles": "Cc1cccc(Nc2ccncc2S(=O)(=O)NC(=O)NC(C)C)c1", "activity change, negative = inhibition": "-10.5% [at 25.7 µM] (inactive)"},
      {"smiles": "CNC1CCCN(c2c(F)cc3c(=O)c(C(=O)O)cn(C4CC4)c3c2OC)C1", "note": "(stereo not drawn)", "activity change, negative = inhibition": "16.4% (inactive)"},
      {"smiles": "N[C@@H](C(=O)N[C@@H]1C(=O)N2C(C(=O)O)=C(Cl)CS[C@H]12)c1ccccc1", "activity change, negative = inhibition": "17.8% (inactive)"},
      {"smiles": "NCCCC(O)(P(=O)(O)O)P(=O)(O)O", "activity change, negative = inhibition": "7.25% (inactive)"},
      {"smiles": "OC(Cn1cncn1)(Cn1cncn1)c1ccc(F)cc1F", "activity change, negative = inhibition": "-2.25% (inactive)"},
      {"smiles": "CC(C)(Sc1cc(C(C)(C)C)c(O)c(C(C)(C)C)c1)Sc1cc(C(C)(C)C)c(O)c(C(C)(C)C)c1", "activity change, negative = inhibition": "-20.6% [at 25.7 µM] (inactive)"},
      {"smiles": "O=S(=O)(c1cccc2cnccc12)N1CCCNCC1", "activity change, negative = inhibition": "2.4% (inactive)"},
      {"smiles": "CCOC(=O)[C@H](CCc1ccccc1)N[C@H]1CS[C@H](c2cccs2)CN(CC(=O)O)C1=O", "activity change, negative = inhibition": "-8.84% (inactive)"},
      {"smiles": "Cc1cc(NS(=O)(=O)c2ccc(N)cc2)no1", "activity change, negative = inhibition": "-18.9% (inactive)"},
      {"smiles": "CC(C)OC(=O)C(C(=O)OC(C)C)=C1SC=CS1", "activity change, negative = inhibition": "-4.55% (inactive)"},
      {"smiles": "CC1=CC(=O)c2ccccc2C1=O", "Potency": "22.8 µM (active)"},
      {"smiles": "COc1ccc(C(=O)CC(=O)c2ccc(C(C)(C)C)cc2)cc1", "activity change, negative = inhibition": "-23.1% (inactive)"}
    ]},
    {"experiment": "S16 Schwann cell PMP22 intronic element beta-lactamase assay (AID 624044; calls by dose curve; note: nearly all actives have a fitted effect of over 15% in size;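 for ratio activity, negative = inhibition: 0% = DMSO and -100% = potassium clavulanate positive control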)", "details": "S16 rat Schwann cells, PMP22 element beta-lactamase FRET, 24 h; series mostly up to 38.3 µM; ratio activity, negative = inhibition: at the top concentration", "summary_of_the_method": "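Beta-lactamase reporter under a PMP22 intronic regulatory element in stable S16 rat Schwann cells; 24 h compound exposure. 460 nm blue signal normalized between DMSO (0%) and potassium clavulanate, with 535 nm FRET tracking viability; curves classed by r2 and response.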", "values": [
      {"smiles": "C[C@]12C=CC(=O)C=C1CC[C@@H]1[C@@H]2C(=O)C[C@@]2(C)[C@H]1CC[C@]2(O)C(=O)CO", "ratio activity, negative = inhibition": "-4.67% (inactive)"},
      {"smiles": "CCOc1cc(N)c(Cl)cc1C(=O)NCC1CN(Cc2ccc(F)cc2)CCO1", "note": "(stereo not drawn)", "ratio activity, negative = inhibition": "0.91% (inactive)"},
      {"smiles": "CC[C@H](C)C(=O)O[C@H]1C[C@@H](C)C=C2C=C[C@H](C)[C@H](CC[C@@H]3C[C@@H](O)CC(=O)O3)[C@H]21", "ratio activity, negative = inhibition": "-9.36% (inactive)"},
      {"smiles": "CCC(C)(C)c1ccc(CC(C)CN2C[C@@H](C)O[C@@H](C)C2)cc1", "note": "(stereo partly drawn)", "ratio activity, negative = inhibition": "-2.6% (inactive)"},
      {"smiles": "CCn1cc(C(=O)O)c(=O)c2cc(F)c(N3CCN(C)CC3)cc21", "ratio activity, negative = inhibition": "0.19% (inactive)"},
      {"smiles": "C[C@@H](NCCCc1cccc(C(F)(F)F)c1)c1cccc2ccccc12", "ratio activity, negative = inhibition": "-34.1% (inactive)"},
      {"smiles": "Oc1c(Cl)cc(Cl)c2cccnc12", "Potency": "28.2 µM (active)"},
      {"smiles": "CCc1cc(C(N)=S)ccn1", "ratio activity, negative = inhibition": "4.31% (inactive)"},
      {"smiles": "CNC1CCCN(c2c(F)cc3c(=O)c(C(=O)O)cn(C4CC4)c3c2OC)C1", "note": "(stereo not drawn)", "ratio activity, negative = inhibition": "4.95% (inactive)"},
      {"smiles": "NCCCC(O)(P(=O)(O)O)P(=O)(O)O", "ratio activity, negative = inhibition": "2.42% (inactive)"},
      {"smiles": "OC(Cn1cncn1)(Cn1cncn1)c1ccc(F)cc1F", "ratio activity, negative = inhibition": "-5% (inactive)"},
      {"smiles": "CCOC(=O)[C@H](CCc1ccccc1)N[C@H]1CS[C@H](c2cccs2)CN(CC(=O)O)C1=O", "ratio activity, negative = inhibition": "-1.64% (inactive)"},
      {"smiles": "CC(C)OC(=O)C(C(=O)OC(C)C)=C1SC=CS1", "ratio activity, negative = inhibition": "-7.14% (inactive)"},
      {"smiles": "CC1=CC(=O)c2ccccc2C1=O", "ratio activity, negative = inhibition": "0.0566% (inactive)"},
      {"smiles": "COc1ccc(C(=O)CC(=O)c2ccc(C(C)(C)C)cc2)cc1", "ratio activity, negative = inhibition": "-1% (inactive)"}
    ]}
  ]
}
